Screens from PubChem BioAssay.
TDP1 inh – qHTS Assay for Inhibitors of Tyrosyl-DNA Phosphodiesterase (TDP1); Tyrosyl-DNA phosphodiesterase 1 (Homo sapiens), Q9NUW8; recombinant TDP1, AlphaScreen DNA substrate cleavage; Potency, µM (doses to about 130 µM), most hits filed as inhibitors; actives 0.28% (n = 350,000); AID 485290, 2010; active = well fitted curve in the direction sought with a large enough effect; inconclusive = small, poorly fitted or top-dose-only effect, or another doubt; inactive = no such curve, though single readings can be large; an effect the other way counts as inactive or inconclusive; also: nearly all actives have a fitted effect of over 40% in size
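Here, a 5' biotin and 3' phosphotyrosine-FITC DNA oligonucleotide reports Tdp1 activity: intact substrate bridges AlphaScreen beads, while cleavage leaves a 3' phosphate and drops signal. All incubations at room temperature.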
Rango-impB inh – qHTS Assay for Inhibitors of Rango (Ran-regulated importin-beta cargo) - Importin beta complex formation; Importin subunit beta-1 (Homo sapiens), Q14974; Rango CFP/YFP FRET sensor + importin beta, 45 min; Potency, µM (top dose mostly 92.2 µM); actives 0.031% (n = 340,000); AID 540263, 2011; also: nearly all actives have a fitted effect of over 15% in size
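FRET biosensor Rango (snurportin 1 IBB between N-terminal EYFP and C-terminal Cerulean), 50 nM in PBS/1 mM DTT/0.02% Tween-20/0.1% BSA, preincubated 5 min RT with compound; 0.125 microM importin beta added, 45 min RT, CFP/YFP FRET ratio read.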
12-LOX inh – Primary qHTS assay for inhibitors of human arachidonate 12S-lipoxygenase (ALOX12): Round 2 | actives 1.1% (n = 580,000) | purified 12hLO, xylenol orange hydroperoxide absorbance | Polyunsaturated fatty acid lipoxygenase ALOX12 (Homo sapiens), P18054 | Potency, µM (doses to about 108 µM), actives largely listed as inhibitors; active = well fitted curve in the direction sought with a large enough effect; inconclusive = small, poorly fitted or top-dose-only effect, or another doubt; inactive = no such curve, though single readings can be large; an effect the other way counts as inactive or inconclusive
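Hydroperoxide product was detected by ferrous iron/xylenol orange as the 573 to 405 nm absorbance ratio. Arachidonic acid at 40 uM (final) was turned over for 30 min at room temperature by 150 nM human 12hLO, pH 7.0 Hepes buffer, after 15 min compound preincubation.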
ClpP mod – qHTS Assay for Activators of ClpP. purified B. subtilis ClpP, FRET peptide cleavage, 20 min. actives 1.9% (n = 340,000). Potency, µM (titrated, usually from 57.5 µM). AID 651965, 2013; active = well fitted falling curve with a large enough effect; inconclusive = small, poorly fitted or top-dose-only effect; inactive = no such curve, though single readings can be large or run the other way; also: the source files actives as falling curves though it sought activators and does not explain the sign; nearly all actives have a fitted effect of over 65% in size
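Buffer: 100 mM Tris/HCl pH8, 100 mM KCl, 0.05% low protease BSA, 2.5% glycerol, 0.01% Tween-20. ClpP 10 microg/mL final; 20 min RT; delta FRET normalized to ADEP and DMSO controls.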
Rango dissoc inh – qHTS Assay for Inhibitors of RanGTP induced Rango (Ran-regulated importin-beta cargo) - Importin beta complex dissociation. actives 0.071% (n = 340,000). Biochemical FRET Rango-importin beta, RanGTP-induced dissociation. Snurportin-1 (Homo sapiens) + GTP-binding nuclear protein Ran (Homo sapiens) + Importin …. AID 540253, 2011. Potency, µM (highest dose often 46.1 µM); also: nearly all actives have a fitted effect of over 45% in size
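Rango FRET biosensor (snurportin-1 IBB flanked by N-terminal EYFP and C-terminal CFP10) at 0.1 uM, with 0.25 uM importin beta in PBS, 1mM DTT, 0.02% Tween-20, 0.1% BSA. 0.6 uM Ran, 2mM GTP and 0.2 uM RCC1 were then added for 45 min at room temperature. Inhibition read as loss of FRET rise.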
PTAP TSG101 blk – qHTS Assay for Iinhibitors of HIV-1 Budding by Blocking the Interaction of PTAP/TSG101; Fluorescence polarization, FITC-PTAP peptide / Tsg101 binding; Potency, µM (titrated, usually from 115 µM), actives largely listed as inhibitors; 340,000 tested, under 10 active; active = well fitted inhibition curve with a large enough effect in the main read-out, with a control signal flat, not every such curve was filed as active; inconclusive = small, poorly fitted or top-dose-only effect, or effect the other way, or a change in a side signal; inactive = no such curve, though single readings can be large or run the other way
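Fluorescence polarization binding of Tsg101 binding domain (10 uM final) to FITC-labeled PTAP peptide (50 nM final) in HEPES pH 7.5 buffer with NaCl, Tween 20, EDTA, TCEP. Compounds added before peptide; binding 20 min at RT.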
A number is an active result; – = inactive; ? = inconclusive; · = not tested or not shown; ! = not active in a repeat; [ ] = another dose, or the depositor's remark. Shown are actives, neighbours in structure and some others; about 2.4% of the full set was active somewhere. Unless noted, calls follow the shape of the full dose curve.

SMILES	TDP1 inh	Rango-impB inh	12-LOX inh	ClpP mod	Rango dissoc inh	PTAP TSG101 blk
CC(=O)Oc1cccc(C(=O)Nc2ccc3c(c2)C(=O)N(CC2CCCO2)C3=O)c1 (stereo not drawn)	–	–	–	31.6µM	–	–
CNC(=O)/C(C#N)=C\c1ccc(CNS(=O)(=O)c2ccc(Cl)cc2)o1	–	–	44.7µM	·	–	–
O=C(O)c1cccc(N/N=C/c2ccc(OC(F)(F)F)cc2)c1	·	–	–	–	–	–
Cc1cnc(C2CC2)n1C1CCN(C(=O)c2ccco2)CC1	·	·	–	·	·	·
COC(=O)[C@H](CC1CCCCC1)NC(=O)[C@@H]1C[C@@H](NC(=O)Nc2cccc(F)c2)CCN1C(=O)CCC(=O)O	·	·	–	·	·	·
CN(C)C[C@@H]1CN(Cc2ccccc2)C[C@H]1NC(=O)c1ccn(C)n1	·	·	–	·	·	·
C=CCN=c1scc(-c2ccco2)n1/N=C/c1ccc(O)c(O)c1O	·	–	17.8µM	·	–	–
Cc1cc(Cl)ccc1-n1nc(C)c([C@@H]2C=C[C@@H](NC(=O)c3ccc(N(C)C)cc3)C2)c1C	·	·	–	·	·	·
CC1Cc2ccccc2N1C(=O)COc1nc2ccccc2nc1N1CCOCC1 (stereo not drawn)	–	–	?	28.2µM	–	–
O=C(O)c1cc(Cl)c(Cl)cc1C(=O)N1CCOCC1	–	–	–	–	–	–
O=C(NCCc1noc(-c2ccncc2)n1)c1ccccc1F	·	·	28.2µM	·	·	·
O=C(NNC(=O)C1CCCC1)c1ccccc1OCc1ccc(F)cc1	·	·	–	·	·	·
CCOc1ccccc1CN1CCCOCCNC(=O)[C@@H]2CCCC[C@@H]21	·	·	–	·	·	·
CC#Cc1cc2c(cc1O)CCC1C2CCC2(C)C(O)CCC12 (stereo not drawn)	·	?	45µM	–	–	–
CCCCn1c(SC(C)C(=O)c2ccc(Br)cc2)n[nH]c1=O (stereo not drawn)	·	·	–	·	·	·
COc1ccc(CNc2ccc([N+](=O)[O-])cn2)cc1	·	–	–	·	–	–
CN(C)CCCN=c1c2ccccc2n(C)c2[nH]c(=O)n(C)c(=O)c12	·	·	22µM	·	·	·
Cc1cccc(N2CCN(S(=O)(=O)c3ccc4c(c3)OCCO4)CC2)c1C	–	?	–	·	18µM[inhibitor]	–
CC(C)OC(=O)c1cc2c(ccn2C)n1CC(=O)N(Cc1ccccc1)c1ccccc1	–	–	?	28µM	–	–
NCCc1ccc(O)c(O)c1	·	–	2.82µM!	–	–	–
CC(C)(C)C1CCC2(CC1)NC(=S)N(c1ccccc1)N2 (stereo not drawn)	–	–	–	–	–	–
Cc1cc2cc(NS(=O)(=O)c3ccccc3)ccc2[nH]1	·	·	–	·	·	·
Cc1nc(SCC(=O)Nc2sccc2C(N)=O)c2c(C)c(C)sc2n1	·	·	?	–	·	·
CNC(=O)/C(C#N)=C\c1ccc(CNS(=O)(=O)c2ccccc2)o1	–	–	–	–	–	–
COc1cccc(C(=O)N2CCC(c3nn(-c4ccc(Cl)cc4)c(=O)[nH]3)CC2)c1	·	·	35µM	·	·	·
SMILES	TDP1 inh	Rango-impB inh	12-LOX inh	ClpP mod	Rango dissoc inh	PTAP TSG101 blk
Fc1ccccc1-c1ccc(-c2nn3c(-c4ccco4)nnc3s2)o1	·	·	8.91µM	·	·	·
O=C(NCC1CC1)C(=O)Nc1cccc2[nH]ccc12	·	·	–	·	·	·
CN(Cc1ccco1)c1ncnc2ccc(-c3ccccc3Cl)cc12	–	–	28µM!	·	–	–
CCN(CC)C(=O)CSC1=Nc2ccccc2C2=NC(c3ccccc3)C(=O)N12 (stereo not drawn)	–	–	–	15.8µM	–	–
CSc1ccc(/C=N/Nc2cccc(C(=O)O)c2)cc1	1.12µM	–	·	·	–	–
O=C(O)COc1ccc2nsnc2c1Cl	–	?	–	14µM	?	–
COC(=O)c1ccc(COc2ccc(/C=N/Nc3cccc(C(=O)O)c3)cc2)cc1	39.8µM	–	?	–	–	–
Cc1c(Cl)cnc(NC(=O)COC(=O)/C=C/c2ccco2)c1Cl	?	?	?	–	–	–
Cc1cc(C)n2nc(SCc3ncc(-c4ccccc4)o3)nc2n1	–	–	–	?	–	–
Cc1ccc(NC(=O)NCc2nc(-c3ccccc3)oc2C)cc1C	·	·	–	·	·	·
NC(=O)C1(Nc2ccc(C(=O)O)cc2)CCCC1	·	–	–	11µM	–	–
CC1(COc2ccccc2)COc2ccc(C(=O)NCCc3ccccn3)cc2N1 (stereo not drawn)	·	·	18µM	·	·	·
CN(C)C[C@@H]1CN(C2CCOCC2)C[C@H]1NC(=O)c1ccc2cc[nH]c2c1	·	·	–	·	·	·
COc1ccc(CNc2ccccc2SC)cc1OC	–	–	?	–	–	–
O=C(NC(=S)N1CCOCC1)c1ccccc1Cl	–	–	1.3µM	–	–	–
O=C(CCc1nc(-c2ccccc2)c(-c2ccccc2)o1)OCc1ccc(Br)cc1	–	–	–	28.2µM	–	–
COc1ccc(CNC(=O)C(C)OC(=O)c2ccc3c(c2)NC(=O)CS3)cc1OC (stereo not drawn)	·	·	–	·	·	·
N#Cc1c(Nc2cccc(F)c2)sc(C(=O)c2ccc(Cl)cc2)c1N	–	·	45µM	–	·	·
CN1C(=O)C2(CCN(C(=O)c3ccccn3)C2)c2ccccc21 (stereo not drawn)	·	·	–	·	·	·
CCC/C=C/c1ccc(CN2C(C)C(=O)N(Cc3cn(Cc4ccco4)nn3)CCS2(=O)=O)cc1 (stereo not drawn)	·	·	?	–	·	·
CC(C)c1cccc(-c2cc(NCc3ccccn3)nc3[nH]ccc23)n1	·	·	–	·	·	·
Cc1ccsc1C(=O)N1CCCC(N2CCN(c3cccc(Cl)c3)CC2)C1 (stereo not drawn)	–	–	–	–	–	–
Cc1cc(C)n(-c2nc3ccccc3c(=O)n2OCC(=O)N(C)C)n1	–	–	–	7.94µM	–	–
COc1ccc(-c2ccc(CN3C(C)C(=O)N(Cc4cn(Cc5ccco5)nn4)CCS3(=O)=O)cc2)cc1 (stereo not drawn)	·	·	?	–	·	·
Oc1cc2ccccc2cc1-c1n[nH]c(=S)n1Cc1ccco1	–	–	39.8µM	–	–	–
O=C(CCc1c[nH]c2ccccc12)NC1CCc2nn(CC3CC3)c(=O)n2CC1 (stereo not drawn)	·	·	–	·	·	·
COc1nc(-c2ccccc2)ccc1-c1noc(COc2ccccc2)n1	·	–	?	10µM	–	–
CCCN1CCN(CCO)CC1	·	·	–	·	·	·
